For eight molecules, growth results are on record in PubChem BioAssay (NCI).

The panel holds about 83,000 compounds, 20% with a hit somewhere; the sample as a whole holds those more often.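 96-well plates, one dose, 48 hours. Percent growth reported; active if below 10.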 Values without a mark were called inactive. The source made the active and inactive calls.

Common to all, as to test: NCI-60 one-dose screen, 48 h (100 = growth as untreated, 0 = no growth, -100 = all killed)
Conditions in all cases: 10 µM unless noted

The test system of experiment [1] is NCI-H23 lung.
Experiment [2] relates to NCI-H226 lung.
Experiment [3] concerns NCI-H322M lung.
The subject of experiment [4] is HOP-62 NSCLC.
Experiment [5] has as its system NCI-H460 lung.
Experiment [6] relates to NCI-H522 lung.
The test system of experiment [7] is A549/ATCC NSCLC.
For experiment [8], the system named is 786-0 renal.
For experiment [9], the system named is COLO 205 colon.
The subject of experiment [10] is DU-145 prostate.
The test system of experiment [11] is K-562 leukemia.
Experiment [12] relates to MALME-3M melanoma.
Experiment [13] relates to MDA-MB-231 breast.
For experiment [14], the system named is RXF 393 renal.
Experiment [15] relates to SF-268 CNS.
Experiment [16] deals with SF-295 CNS.
Experiment [17] concerns SF-539 CNS.
For experiment [18], the system named is UACC-257 melanoma.
The subject of experiment [19] is M14 melanoma.

Take `Clc1ccc(N/N=c2/oc3ccccc3cc2-c2cc3ccccc3[nH]2)cc1`: the growth in experiment [1] is 64.4%; in experiment [2], 77.7%; in experiment [3] it was 78.6%; in experiment [4], 75.9%; in experiment [5] it was 85.2%; in [6], 77.1%. For the same molecule, the growth in experiment [7] is 76.2%; in [8] it was 87.7%; in [9] it was 95.8%; in experiment [10] it was 88.6%; in [11] it was 67%; in experiment [12], 55.3%. Besides, the growth in experiment [13] was 67.1%; in experiment [14] it was 76%; in experiment [15] it was 85.1%; in [16], 71%; in experiment [17] it was 87.3%; in [18], 84.1%. Also, in experiment [19], the growth is 66.5%.
On to `N#Cc1cccc(/C(N)=N/C(N)=N/c2nc3ccccc3s2)c1`, for which the growth in [1] was 27.7%; in [2], 72%; in experiment [3] it was 48.5%; in experiment [4], 45%; in experiment [5], 22%; in [6], 3.75% (active). For the same molecule, the growth is 60.8% in experiment [7]; 46% in [8]; 17.4% in [9]; 17.5% in experiment [10]; 12.7% in experiment [11]; 59.3% in [12]. The growth in [13] was 37.3%; in experiment [14] it was 13%; in experiment [15] it was 56.5%; in experiment [16] it was 1.87% (active); in experiment [17], 4.08% (active); in experiment [18], 90.6%. For the same molecule, the growth in experiment [19] was 20.8%.
For `CC(O)c1cc2ccccc2c(=O)o1` (configuration not stated), the growth was 99.8% in experiment [1]; 89.2% in [2]; 103% in experiment [3]; 105% in experiment [4]; 104% in [5]; 98.6% in [6]. The growth was 102% in experiment [7]; 101% in [8]; 112% in [9]; 110% in [10]; 101% in experiment [11]; 98.2% in [12]. Further, the growth in experiment [13] is 103%; in experiment [14], 129%; in experiment [15] it was 98.3%; in experiment [16], 97.7%; in [17], 95.2%; in experiment [18], 96.7%. Moreover, in [19], the growth was 107%.
In the case of `N/C(=N\C(N)=N\c1nc2ccccc2s1)c1ccncc1Cl`, the growth in experiment [1] was 33.9%; in experiment [2], 67.8%; in experiment [3], 80.6%; in experiment [4], 51.6%; in [5], 23.4%; in experiment [6], 18.4%. Further, the growth in experiment [7] is 71%; in [8], 42.7%; in [9], 50.4%; in [10], 45.7%; in experiment [11], 17.1%; in experiment [12], 45.7%. For the same molecule, the growth was 45% in experiment [13]; 8.87% (active) in [14]; 52.6% in [15]; -22.2% (active) in [16]; 7.8% (active) in [17]; 79.7% in experiment [18]. The growth in experiment [19] was 32.4%.
As for `CC(C)(C)n1nnnc1C(Nc1cccc2c1OCO2)c1cc2cccc3ccc4cccc1c4c32` (configuration not stated), the growth in experiment [1] was 87.4%; in [2], 82.2%; in [3], 96%; in experiment [4], 98.8%; in [5] it was 88.8%; in experiment [6] it was 78.8%. Besides, the growth in experiment [7] is 81.3%; in experiment [8], 93.2%; in experiment [9], 103%; in experiment [10], 97.5%; in experiment [11], 75%; in experiment [12], 93.2%. In addition, the growth in experiment [13] is 80.5%; in experiment [14], 40.6%; in [15], 78.7%; in [16] it was 81.9%; in experiment [17], 93%; in experiment [18], 100%. In experiment [19], the growth was 97.8%.
`NS(=O)(=O)c1ccc(Nc2cc(-c3ccccc3)nc(SCC(=O)c3ccccc3)n2)cc1`: the growth was 92.5% in [1]; 92.8% in experiment [2]; 90.4% in [3]; 106% in experiment [4]; 103% in [5]; 98.6% in experiment [6]. Besides, the growth in experiment [7] was 98.8%; in experiment [8] it was 96.9%; in [9], 116%; in experiment [10], 103%; in [11], 98.1%; in [12], 93%. The growth is 92.9% in experiment [13]; 94.9% in experiment [14]; 97.1% in experiment [15]; 99.6% in experiment [16]; 101% in [17]; 99% in experiment [18]. Besides, the growth in experiment [19] is 98.4%.
For the molecule `COc1cc(OC)c(S(N)(=O)=O)cc1C(=O)/C=C/c1ccc(Cl)cc1`, the growth was 6.85% (active) in [1]; -26% (active) in experiment [2]; 16.3% in [3]; 9.71% (active) in [4]; -11.2% (active) in experiment [5]; -6.47% (active) in [6]. The growth is 6.83% (active) in experiment [7]; 13.8% in experiment [8]; -30% (active) in [9]; 5.02% (active) in experiment [10]; 7.15% (active) in [11]; 61.4% in [12]. Further, the growth in [13] was 11.5%; in experiment [14], -40.4% (active); in [15], 6.79% (active); in experiment [16], 1.14% (active); in experiment [17], 0.148% (active); in [18] it was 73.6%. Further, in [19], the growth was 19.9%.
In the case of `CN1CCN(c2nc(-c3csc(-c4ccccc4)n3)cc3ccccc23)CC1`, the growth in experiment [1] is 66.7%; in [2], 97.7%; in experiment [3], 72.9%; in experiment [4], 70.2%; in experiment [5] it was -26.1% (active); in experiment [6], 37.1%. The growth was 53.8% in [7]; 46.4% in [8]; -84.4% (active) in experiment [9]; 30.8% in experiment [10]; -35.1% (active) in experiment [11]; 49% in experiment [12]. Also, the growth in experiment [13] was 38.4%; in [14] it was -4.62% (active); in experiment [15] it was 53%; in experiment [16], 74.7%; in experiment [17] it was 57.5%; in [18] it was 46.6%. The growth in [19] is -70.8% (active).
